Source: PubChem
Pf growth 48h = Primary qHTS for delayed death inhibitors of the malarial parasite plastid, 48 hour incubation; P. falciparum luciferase growth in erythrocytes, 48 h; Potency, µM (highest dose often 28.7 µM), hits mostly inhibitors; 310,000 tested, 5.9% active
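Luciferase-expressing P. falciparum in infected erythrocytes (2% hematocrit, 0.1% parasitemia final) in RPMI 1640/0.5% Albumax were exposed to compound for 48 hours at 37 C, 5% CO2; growth read as luminescence.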
NS1 inh = qHTS Assay for Inhibitors of Influenza NS1 Protein Function; Potency, µM (highest dose often 46.1 µM); 270,000 tested, 0.4% active; AID 2326, 2010; calls by dose curve; further: actives are rising curves; nearly all actives have a fitted effect of over 50% in size
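A cell-based growth assay was used: compounds that relieve NS1-induced slow growth of budding yeast raise OD600. Assay medium was yeast nitrogen base with ammonium sulphate and -URA supplement, pH 6.0, with 2% galactose.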
Pf growth 96h = Primary qHTS for delayed death inhibitors of the malarial parasite plastid, 96 hour incubation | P. falciparum luciferase reporter growth, 96 h | Potency, µM (highest dose often 28.7 µM), hits mostly inhibitors | 320,000 tested, 6.9% active | AID 504834, 2011
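Infected RBCs, 2% Hct / 0.05% parasitemia final; luciferase-reporter P. falciparum; cpd 96 h, 37 C, 5% CO2; luciferase detection reagent; luminescence.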
Cycloheximide cs = Cycloheximide Counterscreen for Small Molecule Inhibitors of Shiga Toxin; cell reporter, cycloheximide protein synthesis inhibition counterscreen; max response, %; 300,000 tested, 12% active; in the data active means max response mostly above about 13%, no sharp cut-off; inactive means mostly below about 14%; further: read at 38.3 µM for the half of the compounds with a filed dose
Shiga toxin inh = A qHTS for Small Molecule Inhibitors of Shiga Toxin; Vero cells, Shiga toxin protein synthesis inhibition reporter; inhibition, % at 38.7 µM; 290,000 tested, 9.2% active; AID 2315, 2010; in the data active means inhibition mostly above about 28%, no sharp cut-off; inactive means mostly below about 43%
SARS PLpro yeast = qHTS of Yeast-based Assay for SARS-CoV PLP; S. cerevisiae expressing SARS-CoV PLpro, growth rescue; Potency, µM (highest dose often 32.9 µM), usual class: activators; 330,000 tested, 0.19% active; calls by dose curve; further: nearly all actives have a fitted effect of over 55% in size
Hits are given with their value; [ ] = another dose, or the depositor's remark. This is a sample that favours compounds with a hit; in the whole collection about 21% have one here. Unless noted, the call rests on the fitted dose curve; in most records, active means well fitted inhibition curve with a large enough effect; inconclusive means small, poorly fitted or top-dose-only effect, or another doubt; inactive means no such curve, though single readings can be large or run the other way.

Screening CC(=O)N[C@@H](CC(=O)O)C(=O)N[C@@H](CCC(=O)O)C(=O)O returned Pf growth 48h inconclusive and Pf growth 96h 4.3µM.
O=S(=O)(Cc1cc(-c2ccc(Cl)cc2)no1)c1ccccc1 was read as Pf growth 48h inactive, NS1 inh inactive, Pf growth 96h inactive, Cycloheximide cs 38, Shiga toxin inh 44 and SARS PLpro yeast inactive.
For CC(=O)Nc1sc2c(c1CN1CCN(c3ccc(F)cc3)CC1)CCCC2 the results were NS1 inh inactive, Pf growth 96h 9.3µM, Cycloheximide cs inactive, Shiga toxin inh inactive and SARS PLpro yeast inactive.
Screening O=S(=O)(Cc1cc(-c2ccccc2Cl)no1)c1ccccc1 returned Pf growth 48h inactive, NS1 inh inactive, Pf growth 96h inactive, Cycloheximide cs 38, Shiga toxin inh 121 and SARS PLpro yeast inactive.
CCOC(=O)Cc1nn(C)c(=O)c2ccccc12 was read as Pf growth 48h inactive, NS1 inh inactive, Pf growth 96h 5.2µM, Cycloheximide cs inactive, Shiga toxin inh inactive and SARS PLpro yeast inactive.
`C/C(Cn1cnc([N+](=O)[O-])n1)=N\NC(=O)c1cccnc1` gave Pf growth 48h inactive, NS1 inh inactive, Pf growth 96h inactive, Cycloheximide cs 14, Shiga toxin inh inactive and SARS PLpro yeast inactive.
Screening Cc1sc2ncnc(N3CCC(C(=O)Nc4ccc(C#N)cc4)CC3)c2c1C returned Pf growth 48h inconclusive, Pf growth 96h inconclusive and SARS PLpro yeast inactive.
For CCOC(=O)Cn1c(=O)oc2cc(S(=O)(=O)NCc3ccccn3)ccc21 the results were NS1 inh inactive, Pf growth 96h 12µM, Cycloheximide cs inactive, Shiga toxin inh inactive and SARS PLpro yeast inactive.
O=C1CC(c2nc3ccccc3[nH]2)CN1c1ccccc1 (stereo not given) was read as Pf growth 48h inactive, NS1 inh inactive, Cycloheximide cs inactive, Shiga toxin inh inactive and SARS PLpro yeast inactive.
Screening COc1ccc(N(CC(=O)N2CCN(c3ccccc3F)CC2)S(=O)(=O)c2c(C)noc2C)cc1 returned Pf growth 48h inactive, NS1 inh inactive, Pf growth 96h 5.9µM, Cycloheximide cs inactive, Shiga toxin inh inactive and SARS PLpro yeast inactive.
For COc1ccc(CN(Cc2cccn2C)S(=O)(=O)c2ccc(F)cc2)cc1 the results were Pf growth 48h inconclusive, NS1 inh inactive, Pf growth 96h inconclusive, Cycloheximide cs inactive, Shiga toxin inh inactive and SARS PLpro yeast inactive.
Screening CCOC(=O)C1(Cc2cccc(F)c2)CCN(CC2CC2)CC1 returned Pf growth 48h inactive, NS1 inh inactive, Pf growth 96h 15µM, Cycloheximide cs inactive, Shiga toxin inh inactive and SARS PLpro yeast inactive.
Screening CC(=O)N1CCC2(CC1)C(C#N)=C(N)Oc1n[nH]c(CSc3ccc(C)cc3)c12 returned Pf growth 48h inactive, NS1 inh inactive, Pf growth 96h 6.6µM, Cycloheximide cs inactive, Shiga toxin inh inactive and SARS PLpro yeast inactive.
Screening O=C(CCCCCN1C(=O)c2ccccc2C1=O)NCc1ccco1 returned NS1 inh inactive, Pf growth 96h 1.04µM, Cycloheximide cs inactive, Shiga toxin inh inactive and SARS PLpro yeast inactive.
`COc1ccc2c(c1)[C@H]1[C@H](CO2)[C@H](c2ccccc2)[C@]2(C)C(=O)Nc3ccc(Br)cc3C(=O)N12` gave SARS PLpro yeast inactive.
Screening Cc1nn(-c2ccc(F)cc2)c(Cl)c1/C=C/C(=O)N1CCNC(=O)C1 returned Pf growth 48h inactive, Pf growth 96h 13µM, Cycloheximide cs inactive, Shiga toxin inh inactive and SARS PLpro yeast inactive.
For COc1cc([N+](=O)[O-])ccc1NC(=O)Nn1cnnc1 the results were Pf growth 48h inactive, NS1 inh inactive, Pf growth 96h 13.1µM, Cycloheximide cs inactive, Shiga toxin inh inactive and SARS PLpro yeast inactive.
`Cc1ccc2nc(/C(C#N)=C\c3cc(C)n(-c4cccc([N+](=O)[O-])c4)c3C)[nH]c2c1` gave NS1 inh inactive, Pf growth 96h 3.3µM, Cycloheximide cs inactive, Shiga toxin inh inactive and SARS PLpro yeast inactive.
`O=C(CCCl)N1CCN(c2nc(-c3ccccc3)cs2)CC1` gave Pf growth 48h inactive, NS1 inh inactive, Pf growth 96h inconclusive, Cycloheximide cs 33, Shiga toxin inh 69 and SARS PLpro yeast inactive.
CN(C)C1=NC[C@H](Cc2ccccc2)N1CCc1cccc(F)c1 was read as Pf growth 48h inconclusive, Pf growth 96h inconclusive and SARS PLpro yeast inactive.
For Fc1ccc(-c2nnn(Cc3ccccc3Cl)n2)cc1 the results were Pf growth 48h inactive, NS1 inh inactive, Pf growth 96h inactive, Cycloheximide cs 35.9, Shiga toxin inh 99.0 and SARS PLpro yeast inactive.
For O=C(NCc1cccs1)c1ccc(CS(=O)Cc2cccc(Cl)c2)o1 (stereo not given) the results were Pf growth 48h inconclusive, NS1 inh inactive, Pf growth 96h inactive, Cycloheximide cs inactive, Shiga toxin inh inactive and SARS PLpro yeast inactive.
For CCS(=O)(=O)NCCc1cc2ccc(C)cc2[nH]c1=O the results were Pf growth 48h inactive, NS1 inh inactive, Pf growth 96h inactive, Cycloheximide cs inactive, Shiga toxin inh inactive and SARS PLpro yeast inactive.
Cc1noc(C)c1S(=O)(=O)NCc1cccc(Cl)c1 was read as Pf growth 48h inactive, Pf growth 96h inconclusive and SARS PLpro yeast inactive.
`O=c1oc2ccccc2n1Cc1ccccc1Cl` gave Pf growth 48h inactive, NS1 inh inactive, Pf growth 96h 4.7µM, Cycloheximide cs inactive, Shiga toxin inh inactive and SARS PLpro yeast inactive.
Screening COc1ccc(C(=O)NCCS(=O)(=O)N(C)Cc2ccccc2)cc1 returned Pf growth 48h inactive, Pf growth 96h inactive and SARS PLpro yeast inactive.
O=C(Cc1ccc(NS(=O)(=O)c2cccc(C(F)(F)F)c2)cc1)NCCN1CCOCC1 was read as Pf growth 48h inconclusive, Pf growth 96h inactive and SARS PLpro yeast inactive.
`O=C1Nc2ccccc2/C1=C/c1ccccc1F` gave Pf growth 48h inactive[0.00184 µM], NS1 inh inactive, Pf growth 96h inactive, Cycloheximide cs 13, Shiga toxin inh inactive and SARS PLpro yeast inactive.
COc1ccc(OCCN2CCN(S(=O)(=O)c3ccccc3C(F)(F)F)CC2)cc1 was read as Pf growth 48h inconclusive, Pf growth 96h inconclusive and SARS PLpro yeast inactive.
Screening CCOC(=O)N1CCN(C(=O)c2cccn3c(=O)c4sccc4nc23)CC1 returned Pf growth 48h inactive, NS1 inh inactive, Pf growth 96h 2.33µM, Cycloheximide cs inactive, Shiga toxin inh inactive and SARS PLpro yeast inactive.
Screening C#CCN(C(=O)CC1C(=O)NCCN1C/C=C/c1ccccc1)C1CCCCC1 (stereo not given) returned Pf growth 48h inactive, NS1 inh inactive, Pf growth 96h 4.65µM, Cycloheximide cs inactive, Shiga toxin inh inactive and SARS PLpro yeast inactive.
